Assay results from PubChem BioAssay (Tox21).
Results filed as inconclusive are left out. Activity calls are given as the source filed them. Unless noted, calls come from the whole dose curve; as a rule, active = well fitted curve in the direction sought with a large enough effect in the repeat runs; inconclusive = weak or mixed curves; inactive = no such curve, though single readings can be large; an effect the other way counts as inactive or inconclusive.

What was measured:
[1] = target: Acetylcholinesterase (Homo sapiens) (UniProt P22303); assay: Acetylcholinesterase (AChE) small molecule antagonists: fluorescence cell-based qHTS assay (AID 1347398; calls by dose curve; note: nearly all actives have a fitted effect of over 50% in size; note: potency is the fitted concentration of half-maximal effect); conditions: Potency: AChE activity
Sequence of Acetylcholinesterase (Homo sapiens) (P22303 whole entry, looked up): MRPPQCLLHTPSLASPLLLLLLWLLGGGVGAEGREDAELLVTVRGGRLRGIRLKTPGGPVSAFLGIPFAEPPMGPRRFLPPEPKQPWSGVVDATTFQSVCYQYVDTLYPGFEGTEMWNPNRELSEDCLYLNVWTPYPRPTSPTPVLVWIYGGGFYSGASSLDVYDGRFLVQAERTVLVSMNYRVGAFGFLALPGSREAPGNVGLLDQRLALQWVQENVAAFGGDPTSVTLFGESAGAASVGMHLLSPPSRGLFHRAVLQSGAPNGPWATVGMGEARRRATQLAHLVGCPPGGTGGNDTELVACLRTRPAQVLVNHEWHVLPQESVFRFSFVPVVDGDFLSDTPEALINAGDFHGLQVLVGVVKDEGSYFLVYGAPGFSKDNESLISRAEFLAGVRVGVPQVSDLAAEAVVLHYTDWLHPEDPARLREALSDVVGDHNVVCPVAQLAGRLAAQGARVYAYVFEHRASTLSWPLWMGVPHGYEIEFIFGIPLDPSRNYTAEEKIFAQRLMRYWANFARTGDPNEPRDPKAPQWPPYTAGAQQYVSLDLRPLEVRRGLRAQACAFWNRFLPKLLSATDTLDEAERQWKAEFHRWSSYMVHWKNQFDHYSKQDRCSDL
Method in brief: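 SH-SY5Y, 2,000 cells/well, attached overnight; cmpd 30 min 37 C; acetylthiocholine/Thiolite Green cocktail 40 min RT; fluorescence Ex/Em 490/520 nm.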

[2] = target: Acetylcholinesterase (Homo sapiens) (UniProt P22303); assay: Acetylcholinesterase (AChE) small molecule antagonists: enzyme-based qHTS assay with human liver microsomes (AID 1347399; calls by dose curve; note: nearly all actives have a fitted effect of over 60% in size); conditions: Potency: qHTS inhibition
Method in brief: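 Recombinant human AChE (50 mU/mL in the enzyme mix) and human liver microsomes (0.25 mg/mL final) were preincubated with compound and NADPH (0.25 mg/mL final) for 30 min at 37 C. Acetylthiocholine/DTNB was then added; thiocholine was read colorimetrically after 10 min at room temperature.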

[3] = target: Cytochrome P450 2C19 (Homo sapiens) (UniProt P33261); assay: Cytochrome P450 Family 2 Subfamily C Member 19 (CYP2C19) small molecule antagonists: luciferase reporter qHTS assay (AID 1671197); note: nearly all actives have a fitted effect of over 65% in size; note: potency is the fitted concentration of half-maximal effect
Sequence of Cytochrome P450 2C19 (Homo sapiens) (P33261 whole entry, looked up): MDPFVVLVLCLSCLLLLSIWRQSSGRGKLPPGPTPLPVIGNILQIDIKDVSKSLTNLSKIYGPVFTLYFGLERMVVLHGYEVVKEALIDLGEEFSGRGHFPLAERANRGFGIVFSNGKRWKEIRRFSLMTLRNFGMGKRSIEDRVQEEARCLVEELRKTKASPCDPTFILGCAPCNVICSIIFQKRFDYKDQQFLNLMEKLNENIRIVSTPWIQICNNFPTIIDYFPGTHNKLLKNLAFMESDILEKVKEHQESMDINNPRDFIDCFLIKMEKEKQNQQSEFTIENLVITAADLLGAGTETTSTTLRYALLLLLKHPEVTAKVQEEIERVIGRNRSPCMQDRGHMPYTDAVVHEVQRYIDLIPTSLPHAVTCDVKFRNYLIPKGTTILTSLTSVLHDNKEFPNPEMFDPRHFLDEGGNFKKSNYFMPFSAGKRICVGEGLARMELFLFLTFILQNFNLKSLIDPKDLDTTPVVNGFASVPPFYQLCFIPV
Method in brief: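 Compounds were tested on CYP2C19 activity via proluciferin conversion to luciferin. The 37C, 1 h reaction followed NADPH addition; detection reagent stopped it.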

[4] = target: Cytochrome P450 2C9 (Homo sapiens) (UniProt P11712); assay: Cytochrome P450 Family 2 Subfamily C Member 9 (CYP2C9) small molecule antagonists: luciferase reporter qHTS assay (AID 1671198); note: nearly all actives have a fitted effect of over 50% in size; note: potency is the fitted concentration of half-maximal effect
Sequence of Cytochrome P450 2C9 (Homo sapiens) (P11712 whole entry, looked up): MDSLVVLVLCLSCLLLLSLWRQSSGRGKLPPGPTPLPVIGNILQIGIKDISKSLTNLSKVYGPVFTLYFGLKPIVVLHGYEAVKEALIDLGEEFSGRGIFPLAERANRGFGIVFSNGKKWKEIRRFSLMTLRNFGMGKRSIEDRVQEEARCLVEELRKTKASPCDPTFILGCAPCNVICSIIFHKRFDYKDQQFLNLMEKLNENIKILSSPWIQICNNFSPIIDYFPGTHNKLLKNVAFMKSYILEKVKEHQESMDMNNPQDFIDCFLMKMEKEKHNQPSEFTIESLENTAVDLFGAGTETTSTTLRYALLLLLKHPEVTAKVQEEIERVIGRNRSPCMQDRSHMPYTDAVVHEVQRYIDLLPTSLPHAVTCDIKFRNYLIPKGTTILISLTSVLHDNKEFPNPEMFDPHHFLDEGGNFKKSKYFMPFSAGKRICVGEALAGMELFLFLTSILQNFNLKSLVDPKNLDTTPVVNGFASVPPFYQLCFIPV
Method in brief: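 P450-Glo proluciferin substrate with CYP2C9 enzyme; 10 min RT preincubation, then NADPH regeneration 1 h at 37C; luciferin detection reagent 20 min RT, luminescence in relative luminescence units.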

[5] = target: Cytochrome P450 1A2 (Homo sapiens) (UniProt P05177); assay: Cytochrome P450 Family 1 Subfamily A Member 2 (CYP1A2) small molecule antagonists: luciferase reporter qHTS assay (AID 1671199); note: nearly all actives have a fitted effect of over 50% in size; note: potency is the fitted concentration of half-maximal effect
Sequence of Cytochrome P450 1A2 (Homo sapiens) (P05177 whole entry, looked up): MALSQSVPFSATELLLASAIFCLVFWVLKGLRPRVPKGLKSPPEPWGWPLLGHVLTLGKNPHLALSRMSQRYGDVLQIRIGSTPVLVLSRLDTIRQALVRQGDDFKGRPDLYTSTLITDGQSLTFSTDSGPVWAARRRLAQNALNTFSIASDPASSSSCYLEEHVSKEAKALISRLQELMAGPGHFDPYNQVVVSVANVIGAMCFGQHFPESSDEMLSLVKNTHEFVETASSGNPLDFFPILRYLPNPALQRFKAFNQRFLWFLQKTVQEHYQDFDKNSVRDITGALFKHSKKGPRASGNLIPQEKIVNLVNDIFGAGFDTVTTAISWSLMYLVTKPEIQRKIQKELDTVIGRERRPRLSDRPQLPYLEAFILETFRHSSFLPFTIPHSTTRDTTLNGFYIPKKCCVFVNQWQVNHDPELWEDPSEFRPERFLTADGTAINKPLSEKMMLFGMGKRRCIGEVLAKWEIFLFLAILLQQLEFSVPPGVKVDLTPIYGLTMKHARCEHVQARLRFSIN
Method in brief: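 Read-out is luminescence from luciferin detection reagent (20 min) proportional to CYP1A2 activity; compounds in DMSO preincubated 10 min with enzyme and proluciferin substrate, then NADPH regeneration solution, 1 h, room temperature.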

[6] = target: Voltage-gated inwardly rectifying potassium channel KCNH2 (Homo sapiens) (UniProt Q12809); assay: Human Ether-a-go-go-Related Gene (hERG) channel small molecule antagonists: fluorescence cell-based qHTS assay (AID 1671200);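 note: hERG-expressing U2OS cells given a thallium stimulus after FluxOR II dye loading; series mostly up to about 77 µM; nearly all actives have a fitted effect of over 50% in size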
Sequence of Voltage-gated inwardly rectifying potassium channel KCNH2 (Homo sapiens) (Q12809 whole entry, looked up): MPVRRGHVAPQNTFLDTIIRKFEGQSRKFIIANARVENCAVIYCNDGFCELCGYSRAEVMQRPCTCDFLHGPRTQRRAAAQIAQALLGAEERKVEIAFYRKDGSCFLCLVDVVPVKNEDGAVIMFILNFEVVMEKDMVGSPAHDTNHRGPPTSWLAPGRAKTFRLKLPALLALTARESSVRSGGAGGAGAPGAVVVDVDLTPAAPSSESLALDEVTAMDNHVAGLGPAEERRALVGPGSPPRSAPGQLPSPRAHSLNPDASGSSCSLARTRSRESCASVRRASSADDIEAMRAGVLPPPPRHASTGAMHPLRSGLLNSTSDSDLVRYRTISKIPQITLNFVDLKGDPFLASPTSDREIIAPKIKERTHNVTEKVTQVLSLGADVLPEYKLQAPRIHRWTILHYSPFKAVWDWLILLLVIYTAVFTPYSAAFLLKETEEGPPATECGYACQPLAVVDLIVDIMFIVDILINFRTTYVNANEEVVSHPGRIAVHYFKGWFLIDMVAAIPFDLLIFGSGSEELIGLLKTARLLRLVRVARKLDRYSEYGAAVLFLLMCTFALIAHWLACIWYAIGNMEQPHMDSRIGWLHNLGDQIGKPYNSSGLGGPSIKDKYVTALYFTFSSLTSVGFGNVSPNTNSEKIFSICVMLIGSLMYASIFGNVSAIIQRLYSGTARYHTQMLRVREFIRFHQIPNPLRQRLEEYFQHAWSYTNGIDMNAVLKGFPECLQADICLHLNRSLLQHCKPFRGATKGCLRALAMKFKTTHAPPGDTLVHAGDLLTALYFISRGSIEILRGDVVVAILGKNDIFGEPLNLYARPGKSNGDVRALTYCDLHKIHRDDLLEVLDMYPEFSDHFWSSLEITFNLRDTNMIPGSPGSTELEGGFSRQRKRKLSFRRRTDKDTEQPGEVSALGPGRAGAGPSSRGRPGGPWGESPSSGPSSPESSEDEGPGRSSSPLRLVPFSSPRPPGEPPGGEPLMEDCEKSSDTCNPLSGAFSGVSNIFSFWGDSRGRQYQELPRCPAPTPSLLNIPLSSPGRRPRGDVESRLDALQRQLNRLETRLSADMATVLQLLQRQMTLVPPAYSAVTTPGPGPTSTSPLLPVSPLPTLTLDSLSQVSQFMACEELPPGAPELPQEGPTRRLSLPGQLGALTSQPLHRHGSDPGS
Method in brief: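 In this thallium-flux screen, overnight-cultured U2OS cells bearing the channel are dye-loaded in darkness for an hour, rested 10 min at room temperature, and then monitored kinetically at 480/540 nm for two minutes post-stimulus.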

[7] = target: Cytochrome P450 3A4 (Homo sapiens) (UniProt P08684); assay: Cytochrome P450 Family 3 Subfamily A Member 4 (CYP3A4) small molecule antagonists: luciferase reporter qHTS assay (AID 1671201); note: nearly all actives have a fitted effect of over 50% in size; note: potency is the fitted concentration of half-maximal effect
Sequence of Cytochrome P450 3A4 (Homo sapiens) (P08684 whole entry, looked up): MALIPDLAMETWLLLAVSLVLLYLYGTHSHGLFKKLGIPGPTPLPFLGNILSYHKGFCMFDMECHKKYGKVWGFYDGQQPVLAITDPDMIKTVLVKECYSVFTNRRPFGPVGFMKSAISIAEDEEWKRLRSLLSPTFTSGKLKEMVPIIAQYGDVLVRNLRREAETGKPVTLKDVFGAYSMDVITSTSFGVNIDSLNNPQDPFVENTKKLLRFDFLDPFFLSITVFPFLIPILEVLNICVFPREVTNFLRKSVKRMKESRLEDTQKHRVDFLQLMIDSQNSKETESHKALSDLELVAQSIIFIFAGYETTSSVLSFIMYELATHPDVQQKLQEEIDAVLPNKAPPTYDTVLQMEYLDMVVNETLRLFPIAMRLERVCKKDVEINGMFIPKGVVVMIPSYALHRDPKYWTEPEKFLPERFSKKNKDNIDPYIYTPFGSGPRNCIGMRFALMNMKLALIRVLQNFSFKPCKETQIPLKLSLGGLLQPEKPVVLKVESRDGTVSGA
Method in brief: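 CYP3A4 activity was followed with a P450-Glo proluciferin substrate. Test compounds in DMSO were preincubated 10 min; NADPH regeneration then ran 1 h, and light output was read 20 min after detection reagent.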

[8] = target: Cytochrome P450 2D6 (Homo sapiens) (UniProt P10635); assay: Cytochrome P450 Family 2 Subfamily D Member 6 (CYP2D6) small molecule antagonists: luciferase reporter qHTS assay (AID 1671196)
Sequence of Cytochrome P450 2D6 (Homo sapiens) (P10635 whole entry, looked up): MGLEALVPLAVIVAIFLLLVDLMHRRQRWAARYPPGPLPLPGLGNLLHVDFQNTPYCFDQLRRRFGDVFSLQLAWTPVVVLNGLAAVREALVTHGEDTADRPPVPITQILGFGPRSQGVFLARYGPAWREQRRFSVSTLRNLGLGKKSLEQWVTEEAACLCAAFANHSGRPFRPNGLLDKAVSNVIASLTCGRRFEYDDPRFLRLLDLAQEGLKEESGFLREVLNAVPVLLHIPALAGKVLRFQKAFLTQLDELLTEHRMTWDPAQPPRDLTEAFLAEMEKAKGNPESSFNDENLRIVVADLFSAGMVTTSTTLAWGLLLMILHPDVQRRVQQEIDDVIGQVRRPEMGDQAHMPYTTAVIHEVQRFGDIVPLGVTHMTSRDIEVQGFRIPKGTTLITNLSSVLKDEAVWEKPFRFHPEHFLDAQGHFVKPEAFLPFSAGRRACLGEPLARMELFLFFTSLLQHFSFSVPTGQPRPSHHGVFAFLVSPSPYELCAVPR
Method in brief: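 Chemicals tested for interference with CYP2D6 activity; proluciferin substrate, NADPH regeneration, 1 h at room temperature, luminescent detection.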

Measured: Potency

O=C(Nc1ccccc1)Nc1cnns1
active: [3] 39.9 µM | [4] 35.6 µM | [5] 3.56 µM | [7] 3.56 µM
inactive: [1] | [2] | [6]

COC(=O)C(C)N(C(=O)Cc1ccccc1)c1c(C)cccc1C (stereo not given)
inactive: [1] | [2] | [5] | [6]
active: [3] 3.56 µM | [4] 22.4 µM

CCOc1nc(F)cc2nc(S(=O)(=O)Nc3c(Cl)cccc3Cl)nn12
active: [4] 71 µM
not listed: [7] | [8]
inactive: all other assays above

C=CC(C)=O
inactive: [1] | [2] | [8] | [4] | [6]

O=C1CN=C(c2ccccc2)c2cc(Cl)ccc2N1CC1CC1
inactive: [2]
active: [1] 29.7 µM | [3] 6.64 µM | [4] 26.4 µM

CCCCN(N=O)C(=N)N[N+](=O)[O-]
active: [5] 40.8 µM
not listed: [7] | [8]
inactive: all other assays above

Cc1ccccc1CCl
not listed: [7] | [8]
inactive: all other assays above

C=CC[C@]1(O)CC[C@H]2[C@@H]3CCC4=CC(=O)CCC4=C3C=C[C@@]21C
inactive: [2] | [5] | [6]
active: [1] 6.92 µM | [3] 9.77 µM | [4] 11 µM

O=S(=O)(Cl)c1ccccc1
not listed: [8]
inactive: all other assays above

N#Cc1cc(I)c(O)c(I)c1
active: [4] 22.4 µM
not listed: [3] | [5]
inactive: all other assays above

CC(=O)C(C)(C)C
active: [5] 37 µM
not listed: [7] | [8]
inactive: all other assays above
